This note sets out measurements from ChEMBL document CHEMBL4513216, “Probing the Open Global Health Chemical Diversity Library for Multistage-Active Starting Points for Next-Generation Antimalarials” (ACS Infect Dis, 2020).

Each structure is given as a SMILES string. Out of some 65,000 compounds screened, about 2,100 (3.2%) showed an effect of 50% or more. The median lay at about -52%. This is one part of a sample in which strong results are shown more often than they occur.

The subject of this test is Plasmodium falciparum. Briefly: Screen against P. falciparum Asexual Blood Stage (ABS), at 5uM. The format is functional, Dd2. Particulars: tested at 5 uM.
For `COC(=O)CC1CCCCN1CC(=O)Nc1ccc(F)cc1Cl` (centres undefined), the INHIBITION is given as -174%.
In the case of `COc1ccc(CN2CCC3(CC2)CCN(c2ncccn2)CC3)cc1`, the INHIBITION is listed as -85.1%.
Regarding `Cc1ccc(CNC(=O)Cn2nc(-c3ccc(F)cc3)oc2=O)cc1F`, the INHIBITION was 55.6%.
The same measure for `CN1CCN(Cc2ccccc2CNC(=O)c2ccc(Br)cc2F)CC1`: 48.8%; for `NCCSc1nccc(-c2cnc(C3CC3)nc2-c2ccco2)n1`: -39.7%; for `COCCOCC1(CNCc2ccc(OC)cc2)C[C@@H](O)[C@@H](O)C1` (some centres undefined): -77.3%.
The same measure for `CC(Cn1cncc1-c1cnn(C2CCCCC2)c1)N1CCCCC1` (centres undefined): 13.6%; for `O=C1CCCC2(CCN(C(=O)c3cnccn3)CC2)N1`: -96.5%.
Then `Cn1ccnc1CN1CCC(F)(F)C2(CCN(c3cccnc3)C2)C1` (centres undefined), with 60.4%; and `Cc1cc(C(=O)N(C)Cc2cnn(C)c2C)n(C)n1`, with -72.2%.
For `CS(=O)(=O)CCC(=O)Nc1nccn1Cc1ccccc1Cl`, the INHIBITION is listed as -70.9%.
With `Cc1sc2c(C3CCNCC3)nc(Nc3cccc(F)c3)n2c1C`, the INHIBITION is recorded as -126%.
`Cc1ccc(Oc2c(F)cccc2OC[C@@H](N)CC(C)C)cc1`: the INHIBITION was 65.9%.
The same measure for `Cc1cc(CN(C)CC2CCCN(CCc3ccc(Cl)cc3)C2)[nH]n1` (centres undefined): -65.3%; for `COc1ccc2nnc(CCCC(=O)NCCc3ccccn3)n2n1`: -138%; for `COc1ccc(-c2csc3c2c(N)nc(=O)n3CCN(C)C)cc1`: -27.7%.
Then `COCCN1CCC(CNCc2c[nH]nc2C(C)(C)C)CC1`, with -130%; and `CC(=O)N1CCN(C(=O)CN2CCCC2c2c(C)nn(C)c2C)CC1` (centres undefined), with -90.6%.
The same measure for `CCCN(CCC)c1ncc(S(=O)(=O)c2ccc(C)cc2)c(N)n1`: 14.8%.
For the compound `Cc1ccc(CN2CCN(C3CSCCSC3)CC2CCO)o1` (centres undefined), the INHIBITION is given as -73.5%.
As for `N[C@H]1CN(S(=O)(=O)Cc2ccccc2)C[C@@H]1C1CC1`, the INHIBITION was found to be 55.5%.
The same measure for `Clc1cccc(C(CNc2ncccn2)N2CCOCC2)c1` (centres undefined): -57%.
Then `O=C(CC1CC1)N[C@@H]1CN(C(=O)c2ccoc2)C[C@@H]2CCCO[C@@H]21`, with -102%; and `CCCOc1ccc(CNc2cncc(-n3cccn3)n2)cc1`, with -99.4%.
As to `O=C(C1CCOCC1)N1C[C@H]2CCC[C@@]2(COCc2ccccn2)C1`, the INHIBITION was -15.1%.
`Cn1cc(C2CCCN2Cc2csc(-c3ccccc3)n2)cn1` (centres undefined): the INHIBITION is recorded as 53.8%.
Then `COCCn1cncc1Cn1cccc(C(F)(F)F)c1=O`, with -90.4%.
Then `CN(C)C(=O)N1CC2(CCNCC2)c2cc(Cl)ccc21`, with 25.5%.
With `Cc1cc(-c2nn(C)c(Cl)c2CN2CCOCC(O)C2)no1` (centres undefined), the INHIBITION amounted to -22.3%.
Then `Cc1nn(C)c2cn(C(C)C(=O)NCc3cccc(F)c3)nc12` (centres undefined), with -32%.
For the compound `CC(C)c1n[nH]c(C(=O)Nc2ccncc2)c1Br`, the INHIBITION is reported as -163%.
Then `Cn1cnc2c1C(COCc1ccccc1)N(Cc1cccnc1)CC2` (centres undefined), with 36.7%.
As for `CC(C)CNC(=O)c1nn(C)c(NC(=O)Cc2ccccc2)c1F`, the INHIBITION is recorded as -85.1%.
Take `CCc1nc(NCCCn2cccn2)c2c(n1)c(C)nn2CC`: the INHIBITION is reported as -75.8%.
Then `CN(C)C(=O)c1cn2cc(-c3cccc(Cl)c3)n(CC3CC3)c(=O)c2n1`, with -21.6%; and `C/C=C(\C)CN1C[C@H](c2cccc(OC)c2)[C@@H](N)C1`, with 65.6%.
Then `Cc1cnn(C2CCCN(C(=O)c3cccc(Cn4ccnc4)c3)C2)c1` (centres undefined), with -112%.
The same measure for `Clc1ccc(CN(CCN2CCOCC2)Cc2cccnc2)c(Cl)c1`: 35.4%; for `CC(O)CN1CCC(CNCc2cccc(C(N)=O)c2)CC1` (centres undefined): -73.1%.
For the compound `CC(=O)N(C)Cc1ccccc1NC(=O)N(C)CCc1cccs1`, the INHIBITION is recorded as -28.3%.
For `Cc1[nH]/c(=N\C(=O)c2csc(NC3CCCC3)n2)sc1C`, the INHIBITION came to 50%.
The same measure for `Cc1cccnc1C(Cc1ccsc1)NCc1cnc(N(C)C)nc1` (centres undefined): 66.6%; for `CN(C)C(=O)c1cnn2c1OCCC2`: -117%.
Then `Cc1cc(C(=O)N2CC[C@@]3(O)CCN(S(C)(=O)=O)C[C@H]3C2)c(C)n1C`, with -156%; and `Cc1ccc(CN2CCC3(CCCN(Cc4ccc(F)c(F)c4)C3)C2)o1` (centres undefined), with 28.1%; and `O=S(=O)(NCC1CCOC1)N1CCc2ccccc2C1` (centres undefined), with -80.7%.
On to `CC(NC(=O)Nc1ccc(-c2csnn2)cc1)C(=O)NC(C)(C)C` (centres undefined), for which the INHIBITION is -94.8%.
Then `Fc1ccccc1-c1nccnc1C1CCCNC1` (centres undefined), with 10.7%.
The same measure for `CN1C(Cn2cccn2)C[C@@H]2CN(Cc3nccs3)CC[C@@H]21` (some centres undefined): -108%; for `c1cc(CC2CCCNC2)nc(NCCc2cnccn2)c1` (centres undefined): -96.3%.
Then `CCCNC(=O)c1cc(-c2cnc(N3CCCC3)nc2)cn1C`, with -151%; and `CN(Cc1ccco1)C[C@H]1OC[C@@H]2CCN(Cc3ccsc3)C[C@@H]21`, with 67.3%.
As to `COc1cccc(CNCc2c(C(C)C)nn(C)c2N(C)C)c1`, the INHIBITION is -5.49%.
The same measure for `O=C([C@H]1C[C@H]2OCC[C@H]2N(CC2CCOCC2)C1)N1CCCCO1`: -23.2%.
The same measure for `c1ccc(CC2(CNCc3ncc[nH]3)CCC2)cc1`: 45.2%; for `Cc1cc2n(n1)CCN(c1nc(N)nc3c1CCNCC3)C2`: -75.3%; for `O=C(NCCn1ccnc1)N1CCCC1c1ccsc1` (centres undefined): -159%.
Then `COc1ccccc1-c1ncc(CN2C[C@@H](N(C)C)[C@H](C(C)C)C2)s1`, with 54.7%; and `Cc1cc(C)c(Cn2cncn2)cc1CN1CC[C@@H]2CC[C@H](C1)N2`, with 13.3%.
As for `Cc1cc2n(n1)CC(CNCc1ccc(-n3cccn3)cc1)CN2` (centres undefined), the INHIBITION turned out to be 53.4%.
In the case of `Cc1ccc(S(=O)(=O)c2ncccc2CN2CCN(CCO)CC2)cc1`, the INHIBITION is -44.3%.
On to `COCC(=O)N1C[C@@H](CN2CCCN(C)CC2)[C@@H](CO)C1`, for which the INHIBITION is on record as -37.6%.
Take `Cn1cc(CCNCc2cc(Cl)c3c(c2)OCCO3)cn1`: the INHIBITION is recorded as -26.6%.
Then `CC(C)N1CCC(CNC(=O)COc2ccc(F)cc2F)C1` (centres undefined), with 53.3%.
On to `Cc1cc(CN2CCCC2Cn2cncn2)no1` (centres undefined), for which the INHIBITION is -174%.
Then `CN(C)CC(=O)N1CCCC1c1cncc(Oc2ccc(F)cc2)n1` (centres undefined), with 61.2%; and `Cc1nc(CN2CCCC(N(C)Cc3nccn3C)C2)no1` (centres undefined), with -29.4%.
The same measure for `O=C(NCC1CCOC1)Nc1ccc(Oc2ccc(F)cc2)nc1` (centres undefined): 29.4%; for `Cn1cc(Cl)cc1C(=O)N1CCN(Cc2cccs2)CC1`: 7.04%.
As for `CN(Cc1ccncn1)C(=O)C1(Oc2ccc(Cl)cc2)CCNCC1`, the INHIBITION is -74.1%.
The same measure for `OCc1ccccc1CNCC1CNc2ccnn2C1` (centres undefined): 2.15%; for `COCc1nc(CNC(=O)C(C)n2ccnc2C(C)C)no1` (centres undefined): -14.3%; for `Cc1noc(C)c1-c1n[nH]c2c1CN(S(=O)(=O)c1cccs1)CC2`: -24.2%.
The same measure for `COc1cccc(CNc2ccc(F)c(Cl)c2)c1O`: -117%; for `COc1ccc(CN2CCCC(N3CCCC3)C2)cc1Cn1cncn1` (centres undefined): -34.2%; for `OC(CNC1CCOCC1)c1ccc(Cl)c(F)c1` (centres undefined): 50.9%.
Then `CCS(=O)(=O)N1CCc2c(cccc2NC(=O)NCCO)C1`, with -14.1%; and `Cc1ccc(N2CC3(COCCN(Cc4ccccn4)C3)OCC2=O)s1` (centres undefined), with -89.9%; and `CN(Cc1n[nH]c2c1CCCC2)c1nc2c(c(=O)[nH]1)CCNCC2`, with 65.3%.
As to `O=C1CNc2ncnc(N3CCN(Cc4cccc(F)c4)CC3)c2N1`, the INHIBITION is -56.6%.
The same measure for `CN(CCc1ccncc1)Cc1nccn1Cc1ccccc1`: 42.2%; for `Nc1cc(-c2c[nH]nc2C2CCCCN2C(=O)C2CCCC2)ccn1` (centres undefined): -12.7%; for `CC(C)N1CCOCC2(CCCN(C(=O)c3cncn3C)C2)C1` (centres undefined): -78.3%.
The same measure for `COCCO[C@H]1CCN(Cc2ccoc2)[C@H]1Cc1cccnc1`: -10.4%.
The same measure for `CC(C)=CCCC1(C)C=Cc2c(cc(C)n(CCC(=O)O)c2=O)O1` (centres undefined): -18.9%; for `COc1cccc(CCC(=O)N2CCCCC2Cn2cccn2)c1` (centres undefined): -136%.
Regarding `CCC1CN(C(=O)NCc2cccnc2-n2cccn2)CCO1` (centres undefined), the INHIBITION is -88.4%.
In the case of `Cc1cc(CN2CCN(C(=O)NC(C)c3cccnc3)CC2)no1` (centres undefined), the INHIBITION is given as 49.7%.
Take `COc1ccc(F)cc1-c1ccccc1CC1CNCCNC1=O` (centres undefined): the INHIBITION was 51.7%.
For `COc1ccc(Oc2ncccc2C(F)(F)F)cc1CN1CCCC1`, the INHIBITION is 32.5%.
Then `CCn1cnnc1CNC(=O)N1CCN(c2ccccc2OC)CC1`, with -69.5%; and `Cc1noc(NC(=O)c2cccc(Br)c2)n1`, with -81.9%; and `Cc1cc(CN(C)Cc2ncc(-c3ccccc3)o2)no1`, with -107%.
The same measure for `Cc1[nH]/c(=N\C(=O)c2csc(NCC(C)C)n2)sc1C`: -31.9%.
As to `Cc1nc(NC2CCCCC2)cc(C2CCCNC2)n1` (centres undefined), the INHIBITION was -0.566%.
The same measure for `CC(C)Oc1ncnc2c1CCN(Cc1ccco1)CC2`: 61.2%.
The same measure for `CN1CCN(C(=O)c2cnsn2)c2cc(F)ccc21`: -79.3%.
Then `CCCn1c(NCCc2ccccc2)nc2c(C)nn(C)c2c1=O`, with -42.9%; and `CC(C)(C)c1cn(C2CCN(C3CCSC3)CC2)nn1` (centres undefined), with -103%.
Take `CN(Cc1ccco1)C(=O)C1CCCc2ccccc21` (centres undefined): the INHIBITION is -142%.
The same measure for `CN(C)CCn1ccnc1C1CCCN(c2nccc3ccccc23)C1` (centres undefined): 57.4%.
Then `COc1ccc(CNCCc2cc(F)cc3c2OCOC3)cc1OC`, with 21.3%; and `CC1(C)CC(N(Cc2ccccc2)Cc2c[nH]cn2)CC(C)(C)N1`, with 20.7%.
Then `Cc1ccc(C(=O)N(C)CCCc2cnn(C)c2)cc1N1CCNC1=O`, with -86.4%; and `Cc1c(C(=O)O)cnn1-c1ccc(-c2nc(C(C)(C)C)no2)cn1`, with -116%.
Regarding `Cc1nn(CC(C)C)c(N(C)C)c1CNCc1cccc2c1OCO2`, the INHIBITION is given as 29.4%.
Then `CCOCc1cncc2c1CCN(C(=O)c1cscn1)C2`, with -43.3%.
As for `Cc1nnsc1CN1C[C@H]2CC[C@@H](C1)N(Cc1ccccc1)C2`, the INHIBITION was -69.4%.
The same measure for `O=C(c1cnco1)N1CCC(Cc2ccc3ncccc3c2)CC1`: 67.4%.
